Measurements taken from article PMC4336329 (PLoS ONE, 2015).
The whole screen tested about 310,000 compounds, of which about 14,000 (4.5%) showed an effect of 50% or more. The effect is printed as a negative number. The sample as a whole holds a higher share of strong results than the screen did.

Target: human ether-à-go-go-related gene (hERG) potassium channel (human, UniProt Q12809)
Experiment: primary screen, population patch clamp on CHO cells stably expressing hERG; higher = less effect of the substance
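Further: peak tail current of the secondary pulse compared with the same well before compound.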

human ether-à-go-go-related gene (hERG) potassium channel, sequence (Q12809 whole entry, looked up): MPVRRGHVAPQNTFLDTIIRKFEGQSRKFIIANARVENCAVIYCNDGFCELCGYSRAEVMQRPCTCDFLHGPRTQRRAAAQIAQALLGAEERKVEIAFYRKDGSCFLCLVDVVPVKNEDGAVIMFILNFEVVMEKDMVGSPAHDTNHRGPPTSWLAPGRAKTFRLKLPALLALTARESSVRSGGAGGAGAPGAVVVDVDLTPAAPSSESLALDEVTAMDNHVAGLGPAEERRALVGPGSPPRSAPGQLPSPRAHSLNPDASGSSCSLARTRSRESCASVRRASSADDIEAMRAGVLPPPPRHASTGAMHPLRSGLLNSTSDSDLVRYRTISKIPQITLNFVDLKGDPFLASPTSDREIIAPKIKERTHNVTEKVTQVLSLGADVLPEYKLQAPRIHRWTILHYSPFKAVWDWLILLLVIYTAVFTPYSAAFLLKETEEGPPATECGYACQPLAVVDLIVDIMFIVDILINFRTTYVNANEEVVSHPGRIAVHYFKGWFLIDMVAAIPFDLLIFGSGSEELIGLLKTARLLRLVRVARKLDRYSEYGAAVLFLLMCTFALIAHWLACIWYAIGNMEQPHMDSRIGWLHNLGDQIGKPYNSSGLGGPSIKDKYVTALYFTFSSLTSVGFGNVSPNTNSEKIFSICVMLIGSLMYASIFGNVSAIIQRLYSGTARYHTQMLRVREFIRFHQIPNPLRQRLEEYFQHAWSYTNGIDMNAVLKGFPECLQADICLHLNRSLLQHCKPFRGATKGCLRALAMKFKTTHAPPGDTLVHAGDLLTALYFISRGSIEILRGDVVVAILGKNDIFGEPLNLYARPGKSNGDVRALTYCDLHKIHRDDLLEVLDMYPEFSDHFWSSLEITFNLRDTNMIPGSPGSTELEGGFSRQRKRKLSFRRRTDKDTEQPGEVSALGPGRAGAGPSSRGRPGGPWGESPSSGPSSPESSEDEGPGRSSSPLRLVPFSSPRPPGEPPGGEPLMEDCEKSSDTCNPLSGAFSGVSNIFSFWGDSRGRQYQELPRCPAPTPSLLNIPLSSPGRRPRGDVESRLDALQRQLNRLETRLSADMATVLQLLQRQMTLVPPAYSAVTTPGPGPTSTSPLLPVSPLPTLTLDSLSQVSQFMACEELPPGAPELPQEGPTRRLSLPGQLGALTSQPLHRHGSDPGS

| SMILES | hERG current change (%, negative = inhibition) at 10uM |
| --- | --- |
| NC(=O)c1ccc(Oc2cccc3cccnc23)c([N+](=O)[O-])c1 | -13.4% |
| O=[N+]([O-])c1ccc(C(=Nc2cccc3ccccc23)N2CCOCC2)cc1 | -63.5% |
| Cc1cccn2c(=O)c3cc(C#N)c(=O)n(CCCN4CCOCC4)c3nc12 | -60.7% |
| Cc1c(C)c2ccc(OCC(=O)N3CCC(C(=O)O)CC3)cc2oc1=O | -6.41% |
| COc1ccc(-n2cc(CNCCc3cscn3)c(-c3ccccc3Cl)n2)cc1 | -64.5% |
| Clc1ccc(-c2nnc(NCCN3CCCC3)c3ccccc23)cc1 | -71.3% |
| CN1CCN(c2ccc(Cl)cc2NC(=O)/C=C/c2cccc(F)c2)CC1 | -69.9% |
| COS(=O)(=O)[O-].C[N+]1(C)CCC(=C(c2ccccc2)c2ccccc2)CC1 | -71% |
| CCn1c2ccccc2c2cc(CC(N)=O)ccc21 | 5.3% |
| Cc1ccc(-c2cc(C(=O)N3CCN(C(=O)c4ccco4)CC3)[nH]n2)cc1C | 5.83% |
| CCN(CC)C(=O)C1CCN(Cc2cccc(OCc3ccccc3)c2)CC1.O=C(O)C(=O)O | -39.6% |
| COc1ccc(-c2cc3nc(C)cc(N)n3n2)cc1 | 3.53% |
| COc1ccccc1C(CC(=O)Nc1ccc(Cl)cc1)c1ccc(OC(C)C)cc1 (centres unmarked) | 1.17% |
| CC(=O)c1ccc(N2CCN(S(=O)(=O)c3c(C(=O)N4CCCCC4)c(C)n(C)c3C)CC2)cc1 | -2.75% |
| CC(C)c1nc2sc3c(SCC(N)=O)ncnc3c2c2c1CCC2 | 11.9% |
| CN(C)S(=O)(=O)Oc1ccc(Cl)cc1C(=O)Nc1ccc(F)cc1F | -3.01% |
| CC(C(=O)NCc1ccc(Cl)cc1)n1cccc1C(=O)c1ccccc1 (centres unmarked) | -21.4% |
| N#C/C(=C\c1ccccc1[N+](=O)[O-])C(=O)NC1CCCCC1 | -13.9% |
| O=C(CCCCn1c(=S)[nH]c2ccsc2c1=O)NCc1ccco1 | 16.6% |
| O=C(Nc1cccc2ccccc12)c1cccc([N+](=O)[O-])c1 | 11.6% |

| SMILES | hERG current change (%, negative = inhibition) at 10uM |
| --- | --- |
| C/C(=N\NC(=O)c1ccc([N+](=O)[O-])cc1)c1cccc([N+](=O)[O-])c1 | 5.82% |
| C=CCn1cccc(C(=O)Nc2ccc(C)c(C)c2)c1=O | -71.9% |
| COc1ccc(NC(=O)c2ccc(S(=O)(=O)N3CCCC3)cc2)cc1OC | -158% |
| O=[N+]([O-])c1ccc(OCCOCCOc2ccc([N+](=O)[O-])cc2)cc1 | -16.6% |
| CN(C)S(=O)(=O)c1ccc(NC(=S)NC(=O)C2CCC2)cc1 | 10.3% |
| O=C(NC1CCCCC1)C(c1cccs1)N(Cc1cccs1)C(=O)c1cccs1 (centres unmarked) | -12.2% |
| COc1ccc(N2CCN(CC(=O)Nc3ccc(C)c(C)c3)CC2)cc1 | -17.3% |
| Cc1ccc(S(=O)(=O)Nn2c(C)ccc2C)cc1 | 15.3% |
| COC(=O)N/N=C\c1ccc(-c2cc(Cl)c(Cl)cc2Cl)o1 | -1.58% |
| CCOC(=O)CCNC(=O)N1CCCC(C(=O)c2ccc3c(c2)OCO3)C1 (centres unmarked) | 2.31% |
| O=S(=O)(c1ccccc1)c1nc(-c2ccco2)oc1NCCCN1CCOCC1 | -6.01% |
| COc1ccc(S(=O)(=O)NCc2cc(=O)n(C)c(=O)n2C)cc1C | 22.6% |
| CCOc1ccc(C(=O)Nc2ncn[nH]2)cc1 | 19.1% |
| CSCC[C@H](NC(=O)C1=NN(c2c(F)c(F)cc(F)c2F)C(=O)CC1)c1nc2ccccc2[nH]1 | -13.3% |
| C=CCN(C(=O)Nc1ccc(Cl)cc1)C1CC(=O)N(c2ccc(OC)cc2)C1=O (centres unmarked) | -14.8% |
| CCCCn1c(=O)n(C)c(=O)c2c(C(F)(F)F)cc(-c3ccncc3)nc21 | -28% |
| CCC/C=C(\CCC)C(NS(=O)(=O)c1ccc(C(F)(F)F)cc1)c1ccccc1 (centres unmarked) | 15.5% |
| O=C(c1cn[nH]c1)c1cc(F)ccc1O | -2.62% |
| Cc1oc2cc(Br)c(O)c(Br)c2c1-c1ccccc1 | -13.5% |
| CCOC(=O)C1(CCOc2ccccc2)CCN(Cc2cc(OC)c(O)cc2Cl)CC1 | -69.2% |

| SMILES | hERG current change (%, negative = inhibition) at 10uM |
| --- | --- |
| CCOC(=O)C1CCCN(C(=O)c2ccc(CNc3c(N4CCC(C)CC4)c(=O)c3=O)cc2)C1 (centres unmarked) | 5.83% |
| CCN(CC)c1ccc(C2C(C(C)=O)C(=O)CC(C)(O)C2C(C)=O)cc1 (centres unmarked) | -13.4% |
| O=C(Nc1nnc(S(=O)(=O)N2CCOCC2)s1)c1ccccc1F | 16.7% |
| COc1ccc(OCC(=O)Nc2ccccc2C(=O)NC2CC2)cc1 | -13.4% |
| COc1cccc(SCC2CSc3nc4ccccc4c(=O)n32)c1 (centres unmarked) | -22.3% |
| CCOc1ccc(N2C(=O)CC(N(O)c3ccccc3)C2=O)cc1 (centres unmarked) | 2.96% |
| Cc1cc(=O)n2ccsc2n1 | 3.28% |
| CS(=O)(=O)c1ccc2nc(NC(=O)CN3CCN(Cc4ccccc4)CC3)sc2c1 | -39.8% |
| O=C(NCc1ccco1)C1CCN(C(=O)c2cc3sccc3n2Cc2ccc(Cl)cc2)CC1 | -64.8% |
| CCCCCCn1c(=O)[nH]c2c(c1=O)CCC2 | -3.06% |
| Cn1c(SCC(=O)NCCc2ccccc2)nnc1-c1ccco1 | -4.63% |
| CCOC(=O)c1cc2c(=O)n3ccccc3nc2n(CCOC)c1=NC(=O)c1ccncc1 | -51.3% |
| O=C1C(=O)N(c2ccccn2)C(c2ccc(Br)cc2)/C1=C(/O)c1ccc(Br)cc1 (centres unmarked) | -47.8% |
| CCSc1nc(O)cc(=O)n1-c1ccc(OC)cc1 | 3.73% |
| Cc1ccc(CSc2nnc(-c3ccccn3)n2C)cc1 | -3.39% |
| CCOCCCNC(=O)C(c1ccccc1)N(Cc1cccs1)C(=O)c1ccccc1O (centres unmarked) | 14.3% |
| COc1ccc(CN2CCNC(=O)C2CC(=O)NCC2CCOCC2)c(C)c1C (centres unmarked) | -19.6% |
| CCCCNC(C(=O)Nc1cccc(S(=O)(=O)N2CCOCC2)c1)c1ccccc1 (centres unmarked) | -50.7% |
| COc1ccccc1CN1CCN(C(=O)COc2ccc3ccccc3c2)CC1 | -36% |
